# In the library only some 19% were active in any assay of this set; here they are far more common.
# DT40 TDP1 CPT – qHTS for Inhibitors of human tyrosyl-DNA phosphodiesterase 1 (TDP1): qHTS in cells in presence of CPT. chicken DT40 Tdp1-/-;hTDP1 cells + 20 nM CPT, ATP luminescence, 48 h. Potency, µM (highest dose often 46.2 µM), without a hit: top-dose activity change, negative = growth inhibition, hits mostly inhibitors. 420,000 tested, 12% active; further: potency means the concentration at half of the fitted maximal effect; on the % scale 0 is the no-effect control and ±100 the full control effect; nearly all actives have a fitted effect of over 55% in size
#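 Cell growth measured by CellTiter-Glo luminescence after a minimum 48 h, 37 C compound exposure with 20 nM CPT in Tdp1-knockout DT40 cells stably expressing hTDP1, seeded 400/well; qHTS titration format.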
# TDP1 cell noCPT – qHTS for Inhibitors of human tyrosyl-DNA phosphodiesterase 1 (TDP1): qHTS in cells in absence of CPT; Potency, µM (series often up to 46.2 µM), without a hit: at the highest dose activity change, negative = growth inhibition, actives largely listed as inhibitors; DT40 Tdp1-/- hTDP1 cells, no CPT, ATP luminescence, 48 h; 420,000 tested, 15% active; further: potency means the concentration at half of the fitted maximal effect; on the % scale 0 is the no-effect control and ±100 the full control effect; nearly all actives have a fitted effect of over 55% in size
#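 Cells were dispensed at 400 per well, compounds added by pin tool, plates incubated ≥48 hr at 37 °C, then CellTiter-Glo added for 30 min at room temperature before luminescence reading. Line: DT40 Tdp1-/- complemented with hTDP1; camptothecin omitted.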
# HepG2 tox – qHTS for Inhibitors of TGF-b: Cytotox Counterscreen; HepG2 CAGA-GFP viability, ATP luminescence, 18 h; Potency, µM (titrated, usually from 46.1 µM), for inactives: at the top dose activity change, negative = cytotoxicity, usual class: cytotoxic; 410,000 tested, 0.76% active; AID 588856, 2011; further: potency means the concentration at half of the fitted maximal effect
#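 HepG2 CAGA-GFP cells (1000/well, DMEM with 1% FBS) received compound, then TGF-beta at 500 pg/mL final, and were incubated 18 hours at 37 degrees C. Viability was read by CellTiter-Glo luminescence. Media-only wells were set as complete cell-killing and DMSO as no toxicity.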
# IL-1B inflam inh – qHTS for Inhibitors of Inflammasome Signaling: IL-1-beta AlphaLISA Primary Screen | AID 743279, 2014 | THP-1 LPS/ATP IL-1B secretion, AlphaLISA, 16 h; active compounds read low | activity change, % at 57.5 µM | 360,000 tested, 4.7% active; in the data active means activity change below about -50%; inconclusive means mostly about -30% to -49%; further: on the % scale 0 is the no-effect control and ±100 the full control effect
#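 Secreted IL-1B measured by AlphaLISA bead assay after 16 h compound exposure of THP-1 cells; compounds (final up to 57.5 uM) added 1 h before LPS (250 ng/mL) and ATP (1.25 mM) stimulation; lower signal means less secretion.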
# TGFb inhibitor – qHTS for Inhibitors of TGF-b | HepG2 CAGA-GFP TGF-b/SMAD3 reporter, GFP fluorescence, 18 h; TGF-beta stimulated, 500 pg/mL final | Potency, µM (series often up to 46.1 µM), without a hit: at the highest dose activity, negative = inhibition, most hits filed as inhibitors | 410,000 tested, 1.2% active | AID 588855, 2011; further: potency means the concentration at half of the fitted maximal effect; on the % scale 0 is the no-effect control and ±100 the full control effect; nearly all actives have a fitted effect of over 65% in size
#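 Inhibition of TGF-beta-driven CAGA-GFP reporter expression in HEPG2 cells is measured by cellular GFP fluorescence after 18 h stimulation with 500 pg/mL recombinant TGF-beta in 1% FBS medium at 37 degrees C.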
# TDP1 block – qHTS Assay for Inhibitors of Tyrosyl-DNA Phosphodiesterase (TDP1); Tyrosyl-DNA phosphodiesterase 1 (Homo sapiens), Q9NUW8; recombinant TDP1, AlphaScreen DNA substrate cleavage; Potency, µM (series often up to 130 µM), without a hit: top-dose activity change, negative = inhibition, most hits filed as inhibitors; 350,000 tested, 0.28% active; AID 485290, 2010; further: potency means the concentration at half of the fitted maximal effect; on the % scale 0 is the no-effect control and ±100 the full control effect; nearly all actives have a fitted effect of over 40% in size
# Target sequence (Q9NUW8 whole entry, looked up): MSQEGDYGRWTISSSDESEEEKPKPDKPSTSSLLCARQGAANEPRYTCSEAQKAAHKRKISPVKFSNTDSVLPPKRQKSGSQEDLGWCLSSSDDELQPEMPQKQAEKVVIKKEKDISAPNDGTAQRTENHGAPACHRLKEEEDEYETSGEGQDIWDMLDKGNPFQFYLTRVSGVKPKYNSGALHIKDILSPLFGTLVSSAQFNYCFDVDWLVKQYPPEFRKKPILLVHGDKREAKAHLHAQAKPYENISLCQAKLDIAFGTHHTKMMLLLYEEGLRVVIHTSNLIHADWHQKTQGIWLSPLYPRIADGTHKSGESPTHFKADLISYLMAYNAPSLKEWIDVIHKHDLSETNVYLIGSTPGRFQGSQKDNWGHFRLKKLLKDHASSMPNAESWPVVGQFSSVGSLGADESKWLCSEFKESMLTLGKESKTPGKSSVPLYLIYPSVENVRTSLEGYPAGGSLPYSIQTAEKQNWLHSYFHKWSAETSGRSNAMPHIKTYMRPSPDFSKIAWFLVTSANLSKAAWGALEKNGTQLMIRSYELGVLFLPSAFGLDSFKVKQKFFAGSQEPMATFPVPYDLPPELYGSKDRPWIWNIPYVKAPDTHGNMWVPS
#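 Signal: AlphaScreen proximity between streptavidin donor and anti-FITC acceptor beads on intact substrate. Reaction: Tdp1 1 nM, substrate 15 nM final, 5 min RT after 15 min compound preincubation.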
# An asterisk follows results filed as active; ? = inconclusive; / = not tested or not shown; [ ] = dose if it differs, or a comment. Unless noted, the call rests on the fitted dose curve; in most records, active means well fitted curve in the direction sought with a large enough effect; inconclusive means small, poorly fitted or top-dose-only effect, or another doubt; inactive means no such curve, though single readings can be large; an effect the other way counts as inactive or inconclusive.
SMILES,DT40 TDP1 CPT,TDP1 cell noCPT,HepG2 tox,IL-1B inflam inh,TGFb inhibitor,TDP1 block
O=C(c1cccc(F)c1F)N1CCOc2ccc(CN3CCN(Cc4ccccn4)CC3)cc2C1,10.1%,-7.8%,/,/,/,/
C[N+]1(Cc2ccccc2)CCC(C(=O)OCC2CCCC2)CC1 (centres undefined),?,20.6µM*,/,/,/,6.1%
COc1ccc(NS(=O)(=O)c2cc(NC(=O)c3ccc(Cl)cc3)ccc2N2CCOCC2)cc1,2.59µM*,2.31µM*,5.7%,-25.9,5.7%,1.4%
CC(=O)N1c2c(ccc3ccccc23)C(C)CC12CCCCC2 (centres undefined),?,?,-16.4%,17.4,?,0.0%
CCN(CC)S(=O)(=O)c1ccc(N2CCc3cc(OC)c(OC)cc3C2)nc1,18.4µM*,?,-14.2%,-90.8*,-4.3%,0.7%
COCc1c(C#N)c(NCc2cc(OC)c(OC)c(OC)c2)nc(C)c1[N+](=O)[O-],18.4µM*,20.6µM*,-12.6%,-24.9,-0.9%,7.0%
CC(=O)c1ccc(S(=O)(=O)Nc2ccc(S(=O)(=O)N3CCCCC3)cc2)cc1,-19.8%,3.2%,-1.4%,0.0,12.5%,0.5%
Cc1ccc(/C=N/Nc2nnc(Cc3ccccc3)c(=O)[nH]2)o1,-27.1%,?,-0.4%,-17.2,4.3%,7.0%
COc1cc(C(=O)NCCCc2nc3ccccc3n2CC(C)C)cc(OC)c1OC,20.6µM*,?,-30.4%,/,-24.4%,5.9%
N#C/C(=C/c1ccc(N2CCOCC2)o1)c1ccc(Br)cc1,9.2µM*,14.6µM*,-47.1%,-106.0*,165.9%,7.7%
CCOc1ccccc1OCC(=O)NCc1ccco1,29.1µM*,12.6µM*,-12.8%,-1.0,0.8%,-10.9%
CCCC(=O)NC1CCCc2c1cnn2-c1ccc(C)c(C)c1 (centres undefined),-14.5%,?,-7.6%,-4.4,1.0%,/
Cc1ccnc(NCc2ccc(Cl)cc2)c1,?,?,0.6%,-58.2*,9.2%,4.1%
COc1cccc(NC(=O)C2CCN(S(=O)(=O)c3ccc(N4CCCC4=O)cc3)CC2)c1,14.6µM*,?,-7.3%,18.4,9.1%,/
CC(=O)NC12CC3CC(C1)CC(C(=O)N1CCN(S(=O)(=O)c4cccc(C(F)(F)F)c4)CC1)(C3)C2,7.31µM*,?,0.8%,0.5,-15.1%,/
COc1ccccc1NC(=O)CC1SC(=N)N(c2ccccc2)C1=O (centres undefined),-16.7%,?,-31.8%,-7.4,-24.3%,5.1%
O=C(Cn1ncc2c(=O)oc3ccccc3c21)NCc1cccnc1,1.3µM*,9.2µM*,-1.7%,4.2,-6.1%,-2.7%
CNc1ccc(Br)cc(C(=O)/C=C/c2ccc(Cl)cc2Cl)c1=O,4.61µM*,18.4µM*,-25.7%,-91.1*,?,0.0%
O=C(Oc1ccc(N(Cc2cccs2)C2=NS(=O)(=O)c3ccccc32)cc1)c1ccc(Cl)cc1,?,18.4µM*,-5.9%,-2.2,-9.8%,-5.0%
O=C(CCN1C(=O)/C(=C\C=C\c2ccccc2)SC1=S)Nc1ccc(C(=O)O)cc1,-3.4%,4.2%,-15.5%,-54.8*,0.3%,14.1µM*
CCN(C[C@H]1N[C@@](Cc2ccccc2)(C(=O)OC)[C@H]2C(=O)N(Cc3ccccc3)C(=O)[C@@H]12)C(=O)NC(C)C,?,?,-10.4%,24.3,-17.1%,3.3%
COc1ccc(-c2nc3ccccc3s2)cc1NC(=O)COc1cccc(C)c1,?,16.4µM*,-21.7%,/,0.5%,0.0%
CCOC(=O)C1CCN(C(=O)c2ccc(OCC(=O)Nc3cccc(C(F)(F)F)c3)c(OC)c2)CC1,13µM*,9.2µM*,-31.9%,?,?,/
CCOC(=O)C1CCN(C(=O)c2ccc(OCC(=O)Nc3cccc(C(F)(F)F)c3)cc2)CC1,?,?,-7.3%,-0.3,-15.7%,1.8%
O=C(O)CN1C(=O)/C(=C\c2cn(-c3ccccc3)nc2-c2ccccc2)SC1=S,-26.5%,-18.3%,-16.0%,10.8,-10.5%,4.8%[0.0935 µM]
SMILES,DT40 TDP1 CPT,TDP1 cell noCPT,HepG2 tox,IL-1B inflam inh,TGFb inhibitor,TDP1 block
COCCCNC(=O)Cn1nc(N2CCN(c3ccccc3)CC2)ccc1=O,1.1%,-1.1%,-13.7%,/,-1.4%,2.6%
CCCCC1CCC(C(=O)N(CCOC)c2c(N)n(CCCC)c(=O)[nH]c2=O)CC1 (centres undefined),?,?,-1.1%,-2.6,-0.9%,/
COc1ccc(CNC(=O)CN2N=C(c3ccccc3)CCC2=O)c(OC)c1,-21.5%,?,-12.6%,/,-13.7%,5.2%
Cc1cc(Cl)cc(Cl)c1OCC(=O)NCc1ccco1,?,18.4µM*,-9.0%,?,-25.6%,3.0%
Cc1ccn2c(=O)c(C(=O)NCCCN3CCCC3=O)c(O)nc2c1,8.7%,9.1%,5.2%,3.6,-1.1%,1.5%
O=C(NCCc1ccc2c(c1)OCCO2)c1cc(S(=O)(=O)N2CCCC2)ccc1Br,?,?,-2.1%,23.9,0.5%,/
Cc1ccc(SC(=O)COc2ccccc2C)cc1,13µM*,?,-23.0%,-29.7,5.4%,-7.6%
COc1ccc(N2CCN(C(=O)c3cc4c(-c5cccc(OC)c5)nn(C)c4s3)CC2)cc1,?,14.6µM*,-11.2%,0.0,1.7%,12.0%

# Screens deposited in PubChem BioAssay by National Center for Advancing Translational Sciences (NCATS).
